Results taken from PubChem BioAssay (NCATS).
“And” between values parts separate entries of the source, which are not always exact repeats. Equal entries are not always repeated. A number with no mark means an inactive call. Inconclusive results are not listed. The source made the active and inactive calls. Unless noted, the call rests on the fitted dose curve; in most records, active means well fitted curve in either direction with a large enough effect (not every such curve was filed as active); inconclusive means small, poorly fitted or top-dose-only effect, or another doubt; inactive means flat fitted curve, though single readings scatter.

How the values were obtained:
[1] = target: Lysosomal acid glucosylceramidase (Homo sapiens) (UniProt P04062); assay: Glucocerebrosidase-p2 (AID 348; in the data active means potency below about 10 µM; further: potency means the concentration at half of the fitted maximal effect); conditions: purified GBA, blue fluorogenic substrate, 40 min
Lysosomal acid glucosylceramidase (Homo sapiens), sequence (P04062 whole entry, looked up): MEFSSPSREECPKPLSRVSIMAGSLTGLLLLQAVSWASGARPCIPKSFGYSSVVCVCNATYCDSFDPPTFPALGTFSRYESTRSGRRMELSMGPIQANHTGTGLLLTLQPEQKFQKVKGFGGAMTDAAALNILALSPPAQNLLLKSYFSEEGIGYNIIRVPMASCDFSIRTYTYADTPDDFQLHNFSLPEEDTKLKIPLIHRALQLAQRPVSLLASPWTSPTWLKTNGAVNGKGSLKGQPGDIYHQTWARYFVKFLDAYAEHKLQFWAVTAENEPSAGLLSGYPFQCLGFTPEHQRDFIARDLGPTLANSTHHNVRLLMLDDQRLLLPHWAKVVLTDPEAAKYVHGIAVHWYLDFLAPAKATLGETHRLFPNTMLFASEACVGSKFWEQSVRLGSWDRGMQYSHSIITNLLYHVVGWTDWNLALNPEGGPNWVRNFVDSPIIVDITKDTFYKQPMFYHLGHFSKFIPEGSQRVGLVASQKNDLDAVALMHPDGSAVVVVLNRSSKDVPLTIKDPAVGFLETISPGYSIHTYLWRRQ
Summary of the method: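 Normal human glucocerebrosidase (0.2 nM) with blue fluorogenic substrate (80 uM final) in citrate/phosphate pH 5.9 with 10mM sodium taurocholate, 0.01% tween-20; 40 min RT, NaOH/glycine stop; fluorescence Ex 365/Em 440; AC50 from a titration from 0.6 nM upwards.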

[2] = AP1 Signaling Pathway (AID 357); conditions: ME-180 AP-1-bla reporter, EGF-induced, beta-lactamase ratio, 5 h; series mostly up to 17.2 µM;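 further: ME-180 reporter cells stimulated with EGF at its EC50 level; on the % scale 0 is the no-effect control and ±100 the full control effect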
Summary of the method: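 First, ME-180 AP-1-bla cells were cultured overnight at 37 °C in low-serum Opti-MEM. Next, titrated compounds with EC50 EGF were incubated 5 hours. Finally, CCF4 was added for 2.5 hours and the 460/530 nm ratio recorded.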

[3] = NFAT Signaling Pathway (AID 444); conditions: Jurkat NFAT-bla M1, carbachol, beta-lactamase ratio, 5 h;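 further: carbachol stimulus at about its EC50 of 1 µM final; on the % scale 0 is the no-effect control and ±100 the full control effect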
Summary of the method: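 Jurkat cells carrying an NFAT-driven β-lactamase reporter and co-transfected muscarinic M1 receptor were treated with compound plus carbachol (1 uM final, an EC50 level) for 5 h at 37 °C. CCF4 loading followed for 1 h at RT; 460/530 nm ratio gave %activity.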

[4] = Stat Signaling Pathway (AID 446); conditions: ME-180 (cervical carcinoma) SIE beta-lactamase reporter, IL-6 stimulated, 5 h;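 further: ME-180 cervical cancer cells given 40 pM IL-6 alongside compound; SIE-controlled beta-lactamase reporter measured as 460/530 nm FRET emission ratio; on the % scale 0 is the no-effect control and ±100 the full control effect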
Summary of the method: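 Compound effects on IL-6-induced STAT reporter activity were measured in ME-180 cells. After overnight culture, cells were co-treated with 40 pM IL-6 for 5 hrs before beta-lactamase substrate loading at room temperature.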

[5] = target: Mitogen-activated protein kinase 10 (Mus musculus) (UniProt Q61831); assay: JNK3 AlphaScreen Assay (AID 530); conditions: JNK3 lysate, c-Jun phosphorylation; series mostly up to 57.1 µM;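 further: kinase came from lysate of stimulated human HepG2 cells; signal reports phosphorylation of biotinylated GST-cJun 1-79 at Ser73 with 10 µM ATP; on the % scale 0 is the no-effect control and ±100 the full control effect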
Summary of the method: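 Biotinylated GST-cJun(1-79) served as substrate for JNK3 in HepG2 lysates stimulated with IL-1beta and TNF-alpha. ATP was 10 uM final, pH 7.6. Ser73 phosphorylation was quantified by AlphaScreen (680 nm excitation).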

[6] = target: Cytochrome P450 1A2 (Homo sapiens) (UniProt P05177); assay: p450-cyp1a2 (AID 410; calls by dose curve; further: potency means the concentration at half of the fitted maximal effect;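 on activity change, negative = inhibition: -100% = full effect of reference inhibitor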); conditions: recombinant CYP1A2, luciferin-ME demethylation, luminescence; series mostly up to 57 µM
Cytochrome P450 1A2 (Homo sapiens), sequence (P05177 whole entry, looked up): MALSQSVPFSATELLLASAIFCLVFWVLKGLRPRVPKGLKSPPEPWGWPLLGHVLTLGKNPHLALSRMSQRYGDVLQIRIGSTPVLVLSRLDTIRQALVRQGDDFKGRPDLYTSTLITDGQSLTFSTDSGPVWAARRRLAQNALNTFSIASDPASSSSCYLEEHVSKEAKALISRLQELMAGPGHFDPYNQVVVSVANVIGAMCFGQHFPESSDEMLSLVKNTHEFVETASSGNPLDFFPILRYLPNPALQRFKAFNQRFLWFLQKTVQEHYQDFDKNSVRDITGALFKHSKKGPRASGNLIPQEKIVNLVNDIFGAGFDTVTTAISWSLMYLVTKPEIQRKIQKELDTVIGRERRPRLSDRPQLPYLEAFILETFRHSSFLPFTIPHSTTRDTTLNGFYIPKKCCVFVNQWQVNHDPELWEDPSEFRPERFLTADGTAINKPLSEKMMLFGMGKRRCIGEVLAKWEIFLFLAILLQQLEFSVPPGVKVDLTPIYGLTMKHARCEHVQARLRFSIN
Summary of the method: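 20nM CYP1A2, 100uM Luciferin-ME (=Km), 100mM KPO4; cpd 10 min RT; +NADPH regen, 60 min RT; stop/detect 20 min; luminescence. Normalized to furafylline 57 uM = full inhibition.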

[7] = Cell Viability - BJ (AID 421; calls by dose curve;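 further: potency means the concentration at half of the fitted maximal effect; cells exposed to compound for 40 hours at 37 °C before readout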); conditions: BJ fibroblast viability, qHTS
Summary of the method: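 Luminescent ATP signal (CellTiter-Glo, 20 min at room temperature) served as the read-out of viable BJ cells after 40 hours of compound treatment. Responses were scaled between DMSO and 100 uM tamoxifen, and AC50 values were obtained by Hill modeling.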

[8] = Cell Viability - Jurkat (AID 426;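 active means dose-dependent loss of cell ATP signal giving a full or clear fitted curve, ranked by lower potency value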; further: potency means the concentration at half of the fitted maximal effect); conditions: qHTS
Summary of the method: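 Luminescent ATP read-out (CellTiter-Glo, 20 min at room temperature) after 40 hr compound exposure at 37 °C of Jurkat E6-1 cells, 5000/well. Decreased ATP taken as cytotoxicity; AC50 from standard Hill equation.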

[9] = Cell Viability - Hek293 (AID 427;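 active means compounds whose dose-response curve shows a full or clear partial loss of cell viability, called from curve shape rather than a numeric limit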;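 further: potency means the concentration at half of the fitted maximal effect; cells exposed to compound for 40 hours at 37 °C before reading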); conditions: qHTS
Summary of the method: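 Luminescent ATP read-out (CellTiter-Glo, 20 min RT) after 40 hr compound exposure at 37 °C in complete medium. Signal normalized to DMSO (basal) and 100 uM tamoxifen (100% inhibition); concentration-response fitted with the standard Hill equation to give AC50.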

[10] = Cell Viability - HepG2 (AID 433; calls by dose curve;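 further: potency means the concentration at half of the fitted maximal effect; potency for ATP loss meaning cytotoxicity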); conditions: qHTS
Summary of the method: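 HepG2 cells, 1500 per well, treated 40 hr at 37 °C in complete medium; viability from intracellular ATP by CellTiter-Glo luminescence. Normalized to DMSO and 100 uM tamoxifen; AC50 from Hill fit of qHTS concentration-response.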

[11] = Cell Viability - MRC5 (AID 434; calls by dose curve;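 further: potency means the concentration at half of the fitted maximal effect; potency reflects cytotoxicity seen as loss of intracellular ATP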); conditions: MRC5 lung fibroblast viability, qHTS
Summary of the method: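 Decrease in intracellular ATP, quantified by luciferase light output, reflects compound toxicity toward MRC5 cells exposed for 40 hr in complete culture medium. Concentration-response curves, scaled between DMSO and 100 uM tamoxifen, gave AC50 values.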

[12] = Cell Viability - SK-N-SH (AID 435; calls by dose curve; further: potency means the concentration at half of the fitted maximal effect); conditions: SK-N-SH neuroblastoma cell viability qHTS
Summary of the method: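 SK-N-SH neuroblastoma cells (1500/well) treated 40 h at 37 °C in complete medium; viability read as cellular ATP by CellTiter-Glo luminescence. Normalized to DMSO and 100 uM tamoxifen; AC50 from Hill fits of qHTS concentration-response.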

[13] = target: Glucocorticoid receptor (Homo sapiens) (UniProt P04150); assay: GR-GFP Redistribution (AID 450;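 active means compounds whose dose series gives a full or clear partial fitted curve of increased nuclear translocation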; further: potency means the concentration at half of the fitted maximal effect); conditions: U2OS GR-GFP nuclear translocation, laser cytometry, 2 h
Glucocorticoid receptor (Homo sapiens), sequence (P04150 whole entry, looked up, the tested form may be a part): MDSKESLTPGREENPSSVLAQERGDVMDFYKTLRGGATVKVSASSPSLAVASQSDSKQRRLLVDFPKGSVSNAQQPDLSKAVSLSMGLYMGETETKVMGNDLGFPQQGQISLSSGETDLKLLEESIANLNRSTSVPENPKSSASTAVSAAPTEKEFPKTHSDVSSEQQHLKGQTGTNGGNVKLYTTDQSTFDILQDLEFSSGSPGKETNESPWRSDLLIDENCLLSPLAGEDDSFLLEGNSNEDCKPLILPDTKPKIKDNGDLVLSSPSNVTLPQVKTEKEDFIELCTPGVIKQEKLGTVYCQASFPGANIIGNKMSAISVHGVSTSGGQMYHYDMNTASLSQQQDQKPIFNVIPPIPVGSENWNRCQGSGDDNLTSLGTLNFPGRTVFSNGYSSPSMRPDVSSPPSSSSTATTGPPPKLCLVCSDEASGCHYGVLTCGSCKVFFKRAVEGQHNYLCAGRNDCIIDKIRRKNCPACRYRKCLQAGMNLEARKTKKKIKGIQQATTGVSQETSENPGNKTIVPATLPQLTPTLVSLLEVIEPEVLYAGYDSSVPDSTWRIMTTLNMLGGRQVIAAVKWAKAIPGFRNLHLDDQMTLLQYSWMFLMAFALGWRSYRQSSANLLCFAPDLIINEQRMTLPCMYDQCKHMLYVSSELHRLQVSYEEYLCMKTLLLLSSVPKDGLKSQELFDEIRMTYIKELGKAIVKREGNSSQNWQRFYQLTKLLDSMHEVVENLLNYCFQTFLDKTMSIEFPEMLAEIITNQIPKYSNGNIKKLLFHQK

[14] = Cell Viability - N2a (AID 540; active means well fitted curve in the direction sought with a large enough effect; an effect the other way counts as inactive or inconclusive;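 further: plate controls were DMSO alone for no effect and tamoxifen control for full effect; nearly all actives have a fitted effect of over 45% in size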); conditions: N2a mouse neuroblastoma cell viability; at 92.2 µM (top of the series)
Summary of the method: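 N2a mouse neuroblastoma, 1500 cells/well, 5 hr settle; compound 40 hr, 37 °C; CellTiter-Glo 20 min RT; luminescence; Hill-fit AC50.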

[15] = Cell Viability - NIH 3T3 (AID 541; active means well fitted curve in the direction sought with a large enough effect; an effect the other way counts as inactive or inconclusive; further: nearly all actives have a fitted effect of over 25% in size; further: potency means the concentration at half of the fitted maximal effect;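 on activity change, negative = cytotoxicity: plate controls were DMSO alone for no effect and tamoxifen positive control for full effect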); conditions: NIH 3T3 cell viability, qHTS; activity change, negative = cytotoxicity: at 92.2 µM (top of the series)
Summary of the method: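 qHTS format; 40 hr compound exposure, 37 °C; CellTiter-Glo luminescence (cellular ATP) read-out after 20 min at RT. Decrease in ATP = cytotoxicity; AC50 from standard Hill fit.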

[16] = Cell Viability - HUV-EC-C (AID 542; active means well fitted curve in the direction sought with a large enough effect; an effect the other way counts as inactive or inconclusive; further: on the % scale 0 is the no-effect control and ±100 the full control effect; nearly all actives have a fitted effect of over 35% in size); conditions: HUV-EC-C endothelial cell viability, qHTS; series mostly up to 92.2 µM
Summary of the method: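 Luminescent ATP read-out (CellTiter-Glo, 20 min room temperature) after 40 hr compound treatment of HUV-EC-C cells at 37 °C. Concentration-response data fitted with the standard Hill equation to give AC50; tamoxifen and doxorubicin served as positive controls.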

[17] = Cell Viability - H-4-II-E (AID 543; active means well fitted curve in the direction sought with a large enough effect; an effect the other way counts as inactive or inconclusive; further: nearly all actives have a fitted effect of over 35% in size; further: potency means the concentration at half of the fitted maximal effect); conditions: H-4-II-E rat hepatoma viability; series mostly up to 92.2 µM
Summary of the method: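 qHTS, rat hepatoma H-4-II-E, 1500 cells/well; 40 hr compound exposure, 37 °C; CellTiter-Glo ATP luminescence after 20 min RT; AC50 by standard Hill fit.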

[18] = Cell Viability - SH-SY5Y (AID 544; active means well fitted curve in the direction sought with a large enough effect; an effect the other way counts as inactive or inconclusive; further: nearly all actives have a fitted effect of over 55% in size; further: potency means the concentration at half of the fitted maximal effect;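 on viability change, negative = cytotoxic: 0% = DMSO alone and -100% = 100 µM tamoxifen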); conditions: SH-SY5Y neuroblastoma cell viability; viability change, negative = cytotoxic: at 92.2 µM (top of the series)
Summary of the method: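 SH-SY5Y, 1500 cells/well, 5 hr pre-incubation 37 °C; cpd 40 hr 37 °C; CellTiter-Glo 20 min RT; luminescence (ATP) read. qHTS concentration-response, Hill fit → AC50. Tamoxifen, doxorubicin as positive controls.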

[19] = Cell Viability - Renal Proximal Tubule (AID 545; active means well fitted curve in the direction sought with a large enough effect; an effect the other way counts as inactive or inconclusive;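 further: 0% = DMSO only and -100% = 100 µM tamoxifen; nearly all actives have a fitted effect of over 40% in size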); conditions: renal proximal tubule cells viability; at 91.7 µM (top of the series) unless noted
Summary of the method: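 Rat renal proximal tubule primary cells, 1000/well, exposed to compounds for 40 hr at 37 °C in complete medium; cellular ATP read by CellTiter-Glo luminescence. AC50 from concentration-response fitted with standard Hill equation.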

[20] = target: Glucocorticoid receptor (Homo sapiens) (UniProt P04150); assay: GR-EFC Redistribution (AID 451; calls by dose curve; further: potency means the concentration at half of the fitted maximal effect); conditions: CHO-K1 GR-EFC translocation, beta-gal luminescence, 2 h
Summary of the method: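 CHO-K1 cells stably expressing nuclear-localized β-gal enzyme acceptor and GR fused C-terminally to the enzyme donor fragment; ligand-driven nuclear translocation restores β-gal by complementation. Compounds titrated up to 46 uM final, 2 h at 37 °C; luminescence read.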

O=c1[nH]c2ccccc2n1CCCN1CCC(n2c(=O)[nH]c3cc(Cl)ccc32)CC1
Potency [1]: > 11.4 µM
outcome [2]: inactive
activity change, negative = inhibition ([3]; at 7.69 µM (top of the series)): -18.5%
activity change, negative = inhibition ([3]; at 17.2 µM (top of the series)): -16.6% and -16.4%
activity change, negative = inhibition ([3]; at 38 µM (top of the series)): -15.8%
activity, negative = inhibition ([4]; at 7.69 µM (top of the series)): -2.55%
activity, negative = inhibition ([4]; at 17.2 µM (top of the series)): 1.15% and 2.02%
activity, negative = inhibition ([4]; at 38 µM (top of the series)): -0.208%
outcome [5]: inactive

N#CC(C#N)=Cc1ccc(O)c(O)c1
outcome [2]: inactive
Potency [6]: 15.8 µM (active) and 5.01 µM (active)
activity change, negative = inhibition ([3]; at 38 µM (top of the series)): -13.6%
activity, negative = inhibition ([4]; at 38 µM (top of the series)): -24.2%

CNCC(O)c1ccc(O)cc1 (stereo unspecified)
outcome [2]: inactive
Potency [7]: > 92 µM
Potency [8]: > 92 µM
Potency [9]: > 92 µM
Potency [10]: > 92 µM
Potency [11]: > 92 µM
Potency [12]: > 92 µM
activity change, negative = inhibition ([3]; at 17.2 µM (top of the series)): 19.4%
activity, negative = inhibition ([4]; at 17.2 µM (top of the series)): 14.9%
Potency [13]: > 20.6 µM
activity change, negative = cytotoxicity [14]: -10.6%
activity change, negative = cytotoxicity [15]: 2.22%
outcome [16]: inactive
Potency [17]: inactive
viability change, negative = cytotoxic [18]: -15.7%
activity change, negative = cytotoxicity [19]: -6.79%

Cc1ccc(S(=O)(=O)N[C@@H](CCCCN)C(=O)CCl)cc1
outcome [2]: inactive
Potency [6]: inactive
activity change, negative = inhibition ([3]; at 38 µM (top of the series)): -22.6%
activity, negative = inhibition ([4]; at 38 µM (top of the series)): -67% (active)
Potency [13]: > 46 µM
Potency [20]: > 46 µM
outcome [5]: inactive

CC(=O)[C@H]1CC[C@H]2[C@@H]3CC[C@H]4C[C@H](O)CC[C@]4(C)[C@H]3C(=O)C[C@]12C
outcome [2]: inactive
activity change, negative = inhibition ([3]; at 17.2 µM (top of the series)): -29.1%
activity, negative = inhibition ([4]; at 17.2 µM (top of the series)): -6.19%

COc1ccccc1N1CCNCC1
outcome [2]: inactive
Potency [6]: inactive
activity change, negative = inhibition ([3]; at 38 µM (top of the series)): -22.1%
activity, negative = inhibition ([4]; at 38 µM (top of the series)): 16.4%
Potency [13]: > 46 µM
Potency [20]: > 46 µM

CN1C[C@H](CNC(=O)OCc2ccccc2)C[C@@H]2c3cccc4c3c(cn4C)C[C@H]21
outcome [2]: inactive
activity change, negative = inhibition ([3]; at 17.2 µM (top of the series)): 11.1%
activity, negative = inhibition ([4]; at 17.2 µM (top of the series)): -8.15%

Oc1cccc2cccnc12
Potency [1]: > 11.4 µM
activity change, negative = inhibition [6]: -20% [at 11.4 µM]
Potency [7]: > 92 µM
Potency [11]: > 92 µM
Potency [12]: 24.4 µM (active) and 28.1 µM (active)
activity change, negative = inhibition ([3]; at 7.69 µM (top of the series)): 3.84%
activity, negative = inhibition ([4]; at 7.69 µM (top of the series)): -1.23%
outcome [5]: inactive
activity change, negative = cytotoxicity [14]: -89.1% (active)
Potency [15]: 12.6 µM (active) and 10 µM (active)
Potency [17]: 39.8 µM (active)
Potency [18]: 3.98 µM (active)
activity change, negative = cytotoxicity [19]: -13.9% and -16.1%
